Data: PubChem BioAssay
The source made the active and inactive calls. Unless noted, no rule for the calls is given here.

Experiments:
[1] = compound effects on lung adenocarcinoma cell viability – A549, calcein-AM fluorescence, 48 h, basal, profiling panel (AID 1162); settings: higher = more signal; also: test concentration not given here
[2] = compound effects on differentiated 3T3-L1 adipocyte viability – cell-based, 3T3-L1 adipocytes, calcein-AM fluorescence, 48 h, basal, profiling panel (AID 1163); settings: 3T3-L1 adipocytes viability, higher = more signal; also: test concentration not given here
[3] = compound effects on hepatocellular carcinoma cell viability – HepG2, calcein-AM fluorescence, 48 h, basal, profiling panel (AID 1164); settings: higher = more signal; also: test concentration not given here
[4] = compound effects on multiple myeloma cell viability – MM1S, calcein-AM fluorescence, 48 h, basal, profiling panel (AID 1165); settings: higher = more signal;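 also: viability of MM1S multiple myeloma cells under basal unstimulated conditions; test concentration not given here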
[5] = calcein-AM signal in unstimulated myeloma cells – cell-based, calcein-AM fluorescence, 48 h, PK04 Diversity Set, profiling panel (AID 1166); settings: RPMI8226 myeloma viability, higher = more signal;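 also: cells grown under basal conditions without added stimulus; test concentration not given here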
[6] = JC-1 mitochondrial signal, unstimulated HepG2 cells – cell-based, JC-1 fluorescence, 24 h, 100 nL compound, profiling panel (AID 1167); settings: HepG2 mitochondrial potential, higher = more signal; also: test concentration not given here
[7] = JC-1 mitochondrial signal, unstimulated adipocytes – cell-based, JC-1 fluorescence, 3T3-L1 adipocytes, 24 h, 100 nL compound, profiling panel (AID 1168); settings: JC-1 mitochondrial fluorescence, higher = more signal, called active from +8 up or from −8 down; also: test concentration not given here
[8] = JC-1 mitochondrial signal, unstimulated myeloma cells – cell-based, JC-1 fluorescence, RPMI8226, 24 h, 100 nL compound, profiling panel (AID 1169); settings: JC-1 mitochondrial potential fluorescence, higher = more signal; also: test concentration not given here
[9] = JC-1 mitochondrial signal, unstimulated MM1S myeloma – cell-based, JC-1 fluorescence, 24 h, 100 nL compound, profiling panel (AID 1170); settings: MM1S mitochondrial potential, higher = more signal; also: test concentration not given here
[10] = resazurin metabolic signal in A549 cells – cell-based, resazurin fluorescence, 24 h, PK04 Diversity Set, profiling panel (AID 1171); settings: A549 viability, higher = more signal, called active from +8 up or from −8 down; also: test concentration not given here
[11] = resazurin metabolic signal in HepG2 cells – cell-based, resazurin fluorescence, 24 h, PK04 Diversity Set, profiling panel (AID 1172); settings: HepG2 viability, higher = more signal; also: test concentration not given here
[12] = budding yeast growth changes without added modifier – OD600, strain BY4716, 24 h, basal condition, primary screen (AID 1173); settings: S. cerevisiae BY4716 growth, OD600, 24 h; higher = more signal, called active from +8 up or from −8 down
[13] = viability profiling in MM1S myeloma cells – cell-based, resazurin fluorescence, basal, 24 h, PK04 Diversity Set, profiling panel (AID 1174); settings: higher = more signal, called active from +8 up or from −8 down; also: test concentration not given here
[14] = biological target: Dihydroorotate dehydrogenase (quinone), mitochondrial (Plasmodium falciparum (isolate 3D7)) (UniProt Q08210); assay: inhibition of P. falciparum DHODH – biochemical, C-terminal His tag, absorbance 600 nm, primary screen (AID 1175); settings: PfDHODH enzyme, DCIP absorbance 600 nm; higher = more signal, called active from +8 up or from −8 down;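 also: recombinant parasite enzyme with a five histidine tag at its C terminus; test concentration not given here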
Dihydroorotate dehydrogenase (quinone), mitochondrial (Plasmodium falciparum (isolate 3D7)), sequence (Q08210 whole entry, looked up): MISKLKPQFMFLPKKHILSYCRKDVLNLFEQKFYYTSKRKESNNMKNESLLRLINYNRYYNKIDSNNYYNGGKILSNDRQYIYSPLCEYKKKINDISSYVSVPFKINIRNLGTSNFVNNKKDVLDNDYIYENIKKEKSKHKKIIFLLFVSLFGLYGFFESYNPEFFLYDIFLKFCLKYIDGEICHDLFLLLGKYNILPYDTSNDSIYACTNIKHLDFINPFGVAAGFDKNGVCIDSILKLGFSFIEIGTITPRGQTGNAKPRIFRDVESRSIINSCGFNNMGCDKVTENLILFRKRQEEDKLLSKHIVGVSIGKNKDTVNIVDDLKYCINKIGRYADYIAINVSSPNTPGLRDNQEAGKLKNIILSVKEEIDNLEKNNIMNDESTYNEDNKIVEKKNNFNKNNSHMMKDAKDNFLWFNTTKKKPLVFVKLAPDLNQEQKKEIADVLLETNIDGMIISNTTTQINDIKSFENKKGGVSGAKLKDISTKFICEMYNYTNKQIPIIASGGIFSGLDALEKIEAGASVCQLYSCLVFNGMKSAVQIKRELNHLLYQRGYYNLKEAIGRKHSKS

[15] = inhibition of PAO1 biofilm formation – strain PAO1, LB-PBS medium, absorbance 600 nm, primary screen (AID 1176); also: test concentration not given here; settings: P. aeruginosa PAO1 growth/biofilm, A600, 12 h; higher = more signal
[16] = growth modulation of vineyard yeast isolate – strain RM11-1a, OD600, basal, 24 h, primary screen (AID 1177);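 also: cultures grown under basal conditions with no added stressor; test concentration not given here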; settings: S. cerevisiae RM11-1a growth, OD600, 24 h; higher = more signal, called active from +8 up or from −8 down
[17] = growth of efflux-deficient E. coli DRC39 – strain DRC39, OD650, 24 h, E. coli filamentation inducers, primary screen (AID 1178);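 also: growth measured as culture turbidity by optical density at 650 nm; test concentration not given here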; settings: E. coli DRC39 acrAB, higher = more signal, called active from +8 up or from −8 down
[18] = growth of efflux-deficient E. coli DRC39 – strain DRC39, OD650, 48 h, E. coli filamentation inducers, primary screen (AID 1179);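 also: screen aims at cell division blockers that make cells filament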; settings: E. coli DRC39 delta-acrAB growth, higher = more signal, called active from +8 up or from −8 down
[19] = viability profiling in RPMI8226 myeloma cells – cell-based, resazurin fluorescence, basal, 24 h, PK04 Diversity Set, profiling panel (AID 1180); settings: higher = more signal;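 also: RPMI8826 multiple myeloma cell line at 5000 cells per well; test concentration not given here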
[20] = biological target: E3 ubiquitin-protein ligase XIAP (Homo sapiens) (UniProt P98170); assay: small molecules binding XIAP protein – biophysical, small-molecule microarray, fluorescence 635 nm, primary screen (AID 1181); settings: higher = more signal;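 also: score merges 667 nm emission and signal to noise over triplicate slides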
E3 ubiquitin-protein ligase XIAP (Homo sapiens), sequence (P98170 whole entry, looked up): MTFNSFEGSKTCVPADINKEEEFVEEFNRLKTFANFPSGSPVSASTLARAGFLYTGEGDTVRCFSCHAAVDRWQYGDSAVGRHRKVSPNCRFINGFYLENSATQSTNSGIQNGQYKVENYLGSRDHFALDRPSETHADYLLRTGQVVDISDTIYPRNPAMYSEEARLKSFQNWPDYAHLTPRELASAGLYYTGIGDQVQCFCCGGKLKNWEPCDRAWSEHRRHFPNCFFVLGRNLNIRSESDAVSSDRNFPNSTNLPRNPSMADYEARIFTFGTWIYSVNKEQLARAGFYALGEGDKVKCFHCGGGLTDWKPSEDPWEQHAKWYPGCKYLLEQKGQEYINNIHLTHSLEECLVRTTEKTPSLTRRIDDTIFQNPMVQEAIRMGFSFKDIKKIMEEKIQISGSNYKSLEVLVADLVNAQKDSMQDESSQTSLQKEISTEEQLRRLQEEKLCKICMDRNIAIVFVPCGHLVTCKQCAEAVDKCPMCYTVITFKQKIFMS

Row | SMILES | z-score [1] | z-score [2] | z-score [3] | z-score [4] | z-score [5] | z-score [6] | z-score [7] | z-score [8] | z-score [9] | z-score [10] | z-score [11] | z-score [12] | z-score [13] | composite z-score [14] | z-score [15] | z-score [16] | z-score [17] | z-score [18] | z-score [19] | composite z-score [20]
1 | Cc1cccc([C@H]2C[C@H]3C(I)=C[C@@H]2C(=O)[C@]32CO2)c1 | -0.985 | -0.176 | -0.902 | -3.19 | -3.12 | -1.45 | 0.224 (inactive) | -0.889 | -0.753 | -0.109 (inactive) | 0.644 | -10.5 (active) | -0.415 (inactive) | 0.284 (inactive) | 0.531 (inactive) | -0.639 (inactive) | -0.545 (inactive) | -1.15 (inactive) | 0.305 | 0.49
2 | O=C(N1CCOCC1)[C@@]1(CCS(=O)(=O)c2ccccc2)N=C(c2ccc(OCCCO)cc2)O[C@H]1c1ccccc1 | 0.723 | -0.614 | 0.491 | 0.201 | 0.614 | 0.271 | -0.277 (inactive) | -0.489 | -0.617 | -0.223 (inactive) | -0.285 | 1.24 (inactive) | -0.986 (inactive) | 0.225 (inactive) | 1.02 (inactive) | 0.0235 (inactive) | 0.0835 (inactive) | 0.0231 (inactive) | -1.09 | 0.3
3 | CCCCC(=O)N(CCN1CCOCC1)[C@@H]1CC(C(=O)NCCO)=C[C@H](Oc2c(I)cc(CO)cc2OC)[C@H]1O | 1.5 | -1.07 | 0.569 | 0.135 | -0.157 | -0.959 | -0.716 (inactive) | -0.277 | -0.109 | -0.0043 (inactive) | 0.246 | -1.23 (inactive) | 0.0671 (inactive) | 0.229 (inactive) | 0.118 (inactive) | 0.615 (inactive) | 1.34 (inactive) | 1.15 (inactive) | 0.29 | -0.22
4 | CC(C)C(CO)N1C(=O)[C@@H]2[C@H]3C(=O)OCC=C[C@H]3OC23C=CCN(C(C)(C)C)C(=O)[C@@H]13 (stereo not given in full) | -0.234 | -0.783 | -0.543 | 0.583 | -0.251 | -1.16 | -0.0819 (inactive) | 0.185 | 0.264 | -0.166 (inactive) | -0.341 | 0.542 (inactive) | -0.763 (inactive) | 0.648 (inactive) | 0.137 (inactive) | 1.18 (inactive) | -0.804 (inactive) | -0.854 (inactive) | -0.941 | -0.156
5 | COc1cc2c(cc1O)C(c1cccs1)N(Cc1sc3ccccc3c1Cl)CC2 (stereo not given) | -3.77 | 0.623 | -4.6 | -3.27 | -4.2 | -3.1 | -0.197 (inactive) | -0.894 | -0.194 | -0.403 (inactive) | -1.05 | -1.41 (inactive) | -0.519 (inactive) | -1.72 (inactive) | -0.131 (inactive) | -0.0369 (inactive) | -0.0316 (inactive) | -0.89 (inactive) | -0.94 | 0.134
6 | Cc1ccc([C@H]2C(C(=O)O)=C[C@@H](C(C)(C)C)N2S(=O)(=O)c2ccc(C)cc2)cc1 | -0.728 | -0.85 | -0.338 | 0.0315 | -0.4 | -0.892 | -0.38 (inactive) | -0.0701 | -1.19 | -0.654 (inactive) | -0.553 | -0.405 (inactive) | -0.648 (inactive) | -0.241 (inactive) | 0.353 (inactive) | -0.0566 (inactive) | -1.36 (inactive) | -0.387 (inactive) | -2.49 | 0.193
7 | CCCCC(=C=CC[C@H](O)c1ccc(OCCO)cc1)C[C@H](O)c1cc(Cl)cc(Cl)c1O | -0.217 | -0.185 | -0.197 | -3.34 | -2.76 | -2.43 | -0.368 (inactive) | -0.773 | -0.349 | 1.17 (inactive) | 0.984 | -4.58 (inactive) | 0.437 (inactive) | -1.74 (inactive) | 0.579 (inactive) | -0.674 (inactive) | 0.947 (inactive) | 0.514 (inactive) | 1.36 | -0.0773
8 | CN1C(=O)[C@@H]2[C@@H](CC(COc3ccccc3)=C([C@H](O)CCc3ccccc3)[C@@H]2CO)C1=O | 1.9 | -0.13 | 0.943 | 0.445 | -0.388 | 0.397 | 0.813 (inactive) | -0.274 | 0.472 | -0.123 (inactive) | 0.358 | -3.31 (inactive) | 0.0223 (inactive) | -0.171 (inactive) | -0.104 (inactive) | -0.136 (inactive) | 2.19 (inactive) | 1.17 (inactive) | 0.685 | 0.0178
9 | CC(C)C(=C=CC[C@@H](O)c1cccc(OCCO)c1)C[C@@H](O)c1ccccn1 | -0.171 | -0.142 | -0.295 | -0.0369 | 0.128 | -0.0286 | -0.425 (inactive) | -0.387 | -0.753 | 1.22 (inactive) | 0.828 | -1.02 (inactive) | 0.642 (inactive) | -6.55 (inactive) | -0.0342 (inactive) | 0.488 (inactive) | 0.267 (inactive) | -0.158 (inactive) | 0.463 | 0.127
